High-throughput results (PubChem BioAssay)
This excerpt belongs to a sample that is enriched for hits.
FBPA Giardia inh: inhibitors of Giardia lamblia fructose-1,6-bisphosphate aldolase; Potency, µM (series often up to 59.6 µM), without a hit: top-dose activity, negative = inhibition, hits mostly inhibitors; A8B2U2; purified Giardia FBPA; AID 2451; 290,000 compounds, 0.71% hits; further: potency means the concentration at half of the fitted maximal effect; on the % scale 0 is the no-effect control and ±100 the full control effect; nearly all actives have a fitted effect of over 55% in size
Target sequence (A8B2U2 whole entry, looked up): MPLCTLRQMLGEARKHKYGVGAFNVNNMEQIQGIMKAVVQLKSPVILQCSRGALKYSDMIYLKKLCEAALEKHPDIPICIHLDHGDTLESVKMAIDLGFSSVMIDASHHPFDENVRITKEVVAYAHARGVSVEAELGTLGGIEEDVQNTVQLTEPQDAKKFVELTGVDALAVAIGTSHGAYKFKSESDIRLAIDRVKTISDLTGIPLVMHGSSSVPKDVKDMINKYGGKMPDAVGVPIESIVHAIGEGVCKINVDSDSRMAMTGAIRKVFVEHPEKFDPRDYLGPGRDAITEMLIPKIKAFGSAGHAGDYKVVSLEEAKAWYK
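40 nM FBPA preincubated 10 min at RT with compound (up to 57.5 uM final), then substrate plus GAPDH/TPI/NAD/arsenate coupling and diaphorase/resazurin added. Fluorescence read after 20 min at RT, 525/598 nm.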
TbPYK inhibitor: blocks Trypanosoma brucei pyruvate kinase; 410,000 compounds, 0.12% hits; Potency, µM (highest dose often 76.8 µM), for inactives: top-dose activity, negative = inhibition, actives largely listed as inhibitors; TbPYK enzyme, Kinase-Glo Plus ATP luminescence, 45 min; further: potency means the concentration at half of the fitted maximal effect; on the % scale 0 is the no-effect control and ±100 the full control effect; nearly all actives have a fitted effect of over 50% in size
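In this concentration-response screen, enzyme-free wells defined baseline while DMSO plates tracked drift. Each reaction combined TbPYK, substrate, compound and 130 uM ADP for 45 min at room temperature. Kinase-Glo Plus luminescence gave the signal.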
Shiga inhibitor: inhibitors of Shiga toxin in Vero cells; Vero cells, Shiga toxin protein synthesis inhibition reporter; inhibition, % at 38.7 µM; 290,000 compounds, 9.2% hits; AID 2315; in the data active means inhibition mostly above about 28%, no sharp cut-off; inactive means mostly below about 43%; further: 0% is about no effect
LmPK inh: inhibitors of Leishmania mexicana pyruvate kinase; Q27686; 290,000 compounds, 0.37% hits; Potency, µM (titrated, usually from 57.5 µM), for inactives: at the top dose activity change, negative = inhibition, hits mostly inhibitors; purified LmPK, Kinase-Glo ATP luminescence, 1 h; further: potency means the concentration at half of the fitted maximal effect; on the % scale 0 is the no-effect control and ±100 the full control effect
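ATP generated from ADP (0.1 mM) and PEP (0.5 mM) by 0.1 nM LmPK over 1 h at room temperature (pH 7.2 imidazole buffer) was detected by coupled luciferase luminescence. Values were normalized to uninhibited and no-enzyme wells.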
CHX counter: counter-screen hit for Shiga toxin inhibitors, cycloheximide; max response, %; 300,000 compounds, 12% hits; cell reporter, cycloheximide protein synthesis inhibition counterscreen; in the data active means max response mostly above about 13%, no sharp cut-off; inactive means mostly below about 14%; further: read at 38.3 µM for the half of the compounds with a filed dose; 0% is about no effect
RE007 growth inh: less growth of the S. pombe RE007 Vpr strain; 360,000 compounds, 0.21% hits; Potency, µM (series often up to 92.2 µM), without a hit: at the top dose activity change, negative = less growth, hits mostly inhibitors; S. pombe RE007 Vpr strain, BacTiter-Glo ATP luminescence, 24 h; active means well fitted falling curve with a large enough effect; inconclusive means small, poorly fitted or top-dose-only effect; inactive means no such curve, though single readings can be large or run the other way; further: potency means the concentration at half of the fitted maximal effect; on the % scale 0 is the no-effect control and ±100 the full control effect; nearly all actives have a fitted effect of over 50% in size
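Fission yeast RE007 carrying one integrated HIV-1 vpr copy, seeded at OD 0.01 in PMG+AL medium with 23 nL pinned compound. Grown 24 h at 30 degrees; viability read by BacTiter-Glo luminescence after 5 min.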
Numbers without * were called inactive; ? = inconclusive; . = no result given; + = active, no number; [ ] = remark or other dose. Unless noted, the call rests on the fitted dose curve; in most records, active means well fitted curve in the direction sought with a large enough effect; inconclusive means small, poorly fitted or top-dose-only effect, or another doubt; inactive means no such curve, though single readings can be large; an effect the other way counts as inactive or inconclusive.

SMILES	FBPA Giardia inh	TbPYK inhibitor	Shiga inhibitor	LmPK inh	CHX counter	RE007 growth inh
CCOc1ccc(S(=O)(=O)Nc2cccc(C)c2)c2cccnc12	4.8%	7.8%	17.8	0.9%	-3.8	-11.7%
COc1ccc(COc2ccccc2C(N)=O)cc1F	2.5%	-0.1%	66.1*	-2.7%	33.2*	0.8%
O=C(COc1ccc(CO)cc1Cl)Nc1ccc(F)cc1	2.4%	-0.8%	58.2*	2.0%	48.2*	-16.1%
CC(C)c1nc2ccc(C(=O)NCc3ccc(N(C)C)cc3)cc2o1	.	2.4%	.	.	.	.
CCOc1ccc(-c2cc(CCCC(=O)NCCC(C)C)no2)cc1	10.0%	0.5%	134.1*	-2.5%[11.5 µM]	24.8*	-4.1%
COc1ccc(-c2nc(C#N)c(NC(C)C)o2)cc1	-2.2%	-9.7%	73.6*	-2.3%	40.7*	10.8%
O=C(Nc1ccccc1)Nc1cccc2cccnc12	-22.1%	-4.3%	122.0*	-1.2%	35.8*	-26.9%
COCC(=O)N1CCCC(C(=O)c2ccc(Oc3ccccc3)cc2)C1 (stereo not given)	-1.4%	2.1%	27.0	-1.9%	5.1	4.4%
CC(=O)Nc1cc(-c2cccc(N)c2)cn2c(-c3ccc(C(C)=O)cc3)cnc12	.	-27.8%	.	.	.	-9.5%[18.4 µM]
O=C(c1ccco1)c1coc2c1cc(O)c1ccccc12	?	-5.3%	99.6*	-2.5%	31.6*	15.3%
O=c1[nH]c(=O)n(CCC2=CCCCC2)c(O)c1C=Nc1cccc(F)c1	3.9%	3.1%	-17.6	0.9%	7.7	5.7%
CN(C)S(=O)(=O)c1ccc(C(=O)NCCOc2ccccc2)cc1	4.1%	0.8%	82.8*	0.1%	40.1*	-22.9%
Cc1ccc2c(c1)c1ncnc(N3CCN(c4ccccc4)CC3)c1n2C	-1.2%	-9.3%	-6.3	1.2%	-5.0	-19.2%
O=C(Nc1cccc2nsnc12)c1ccc(F)cc1	-26.7%	-9.5%	49.9*	-1.4%	29.9*	-29.2%
COC(=O)c1cc2oc(C)cc2n1CC(=O)Nc1ccc(C)cc1C	.	-12.4%	.	.	.	.
Cc1nc2cncnc2n(-c2ccccc2)c1=O	-12.1%	1.2%	.	.	.	.
CSCC[C@H](NC(=O)[C@H](CC(C)C)NC(=O)CNC(=O)[C@H](Cc1ccccc1)N(C)C(=O)[C@H](Cc1ccccc1)NC(=O)[C@H](CC(=O)O)NC(=O)[C@@H](N)CC(=O)O)C(N)=O	-5.0%	.	-8.5	.	-10.1	.
Cc1ccc(C(=O)CNc2cccc(Cl)c2)cc1	-1.3%	1.9%	30.0	-2.1%	30.0	-6.8%
O=C(c1ccc(C(F)(F)F)cc1)C1CCCN(C(=O)CN2CCCC2=O)C1 (stereo not given)	-21.3%	1.4%	-11.6	3.6%	-3.6	3.7%
CCCOC(=O)c1ccc(NC(=O)CC(C)(C)C)cc1	3.0%	-21.6%	54.2*	-4.9%	33.6*	5.8%
Cc1ccc(C(=O)c2sc(Nc3ccccc3F)c(S(=O)(=O)c3ccccc3)c2N)c(C)c1	.	2.8%	.	.	.	.
CCOC(=O)c1c(/N=C/c2ccc(OC)cc2O)sc2c1CCN(C)C2	?	-12.5%	22.2	-5.1%	2.5	1.9%
CCCCCCCCCCOCC(O)CN (stereo not given)	.	2.9%	.	.	.	.
O=C(Cn1cnc2c(cnn2-c2ccccc2)c1=O)N1CCOCC1	-1.3%	-10.5%	-11.3	-6.8%	6.8	-0.3%
CCCOc1ccc(NC2=CC(=O)CC(C)(C)C2)cc1	0.6%	-1.1%	47.5	-1.7%	17.0*	6.3%
SMILES	FBPA Giardia inh	TbPYK inhibitor	Shiga inhibitor	LmPK inh	CHX counter	RE007 growth inh
CC1CN=C(NCc2ccccc2)S1 (stereo not given)	0.2%	8.2%	21.1	-2.7%	16.3*	-10.9%
CCn1ncc(/C=C/C(=O)C2CC2)c1C	4.4%	2.9%	+	-0.1%	23.7	4.3%
O=C(Nc1nnc(-c2ccccc2F)s1)C1CCCO1 (stereo not given)	-13.0%	-12.6%	64.4*	-6.0%	38.7*	4.5%
COc1cccc(C(=O)/C=C/c2ccc(SC)cc2)c1	0.6%	-13.7%	79.9*	?	49.1*	-16.6%
CC(C)(C)c1cc(NC(=O)Nc2ccc(Br)cc2Cl)no1	-7.5%	-0.9%	61.2*	0.5%	15.8*	-15.1%
COc1cccc(-c2cc(C(=O)NCc3ccccc3)[nH]n2)c1	.	-3.4%	.	.	.	.
CCc1ccc(C(=O)COC(=O)c2ccc(Cl)nc2)cc1	-1.4%	-10.0%	65.2*	4.9%	41.5*	1.5%
C(=N\Nc1ccccn1)/c1c[nH]c2ccccc12	0.1%	-19.8%	88.9*	-0.6%	30.2*	-15.9%
Cc1csc(Nc2ccccc2)n1	-0.1%	-3.9%	44.3*	-2.0%	22.6*	-12.3%
COc1ccc(OC)c(S(=O)(=O)N2Cc3ccccc3CC2C(=O)Nc2ccc(C(C)=O)cc2)c1 (stereo not given)	.	-5.5%	.	.	.	.
CCOC(=O)c1cnc2c(-c3ccccc3)cnn2c1N	-0.2%	-2.3%	90.2*	-0.3%	30.1*	6.0%
COc1ccc2nc(Nc3nc(C)c(C(C)=O)s3)sc2c1	?	4.5%	108.1*	-1.2%	55.0*	-19.3%
O=C(CCNC(=O)c1ccc(Br)cc1)Nc1nc2ccccc2[nH]1	.	1.3%	.	.	.	-0.7%
O=C(C1CC(c2ccc(Cl)c(Cl)c2)=NO1)N1CCC2(CC1)OCCO2 (stereo not given)	-2.2%	-4.6%	117.5*	0.3%	27.7*	1.6%
O=C(Nc1ccc2ccccc2n1)c1ccccc1	-1.0%	-11.4%	66.4*	-25.5%	49.2*	-25.2%
CCOC(=O)C1(Cc2cccc(F)c2)CCN(C2CCOCC2)CC1	4.2%	3.9%	-11.0	8.6%	5.6	5.2%
CC(=O)c1ccc(N2CCN(S(=O)(=O)c3ccc4c(c3)NC(=O)CO4)CC2)cc1	.	-1.4%	-5.9	-12.0%	-8.7	2.8%
C/C(Cn1cnc([N+](=O)[O-])n1)=N\NC(=O)c1ccccc1	-16.0%	1.2%	57.1*	-5.8%	30.1*	-4.3%
CCC(=O)c1cn(CC(=O)NCc2ccco2)c2ccccc12	-7.4%	-7.4%	60.6*	-0.6%	42.6*	31.6%
CCOc1ccc(/C=C\C(C)=N\O)cc1	0.2%	-11.6%	97.4*	?	38.5*	?
Cc1cc(C(=O)CSc2nc3ccccc3n2CCC#N)c(C)n1Cc1cccs1	-6.2%	-1.9%	55.2*	2.4%	46.0*	0.2%
CC(C)COn1c(=S)[nH]c2ccccc2c1=O	-9.3%	4.3%	55.2*	-6.9%	27.3*	-22.9%
Clc1ccc(-n2ncc3c(N4CCCC4)ncnc32)cc1	0.0%	1.8%	120.4*	-3.9%	77.0*	2.2%
CC(=O)c1cccc(NC(=O)c2cc3nc(C)cc(C)n3n2)c1	-18.0%	-3.7%	53.2*	-8.6%	27.1*	-16.6%
COc1ccccc1NC(=O)Cn1c(=O)n(CCc2ccccc2)c(=O)c2c3c(sc21)CN(C(C)=O)CC3	.	-3.9%	.	.	.	.
O=C(Nc1nnc(S(=O)(=O)N2CCCc3ccccc32)s1)c1cccc(Cl)c1	.	-2.1%	.	.	.	.
